The results in this text go back to PubChem BioAssay (EPA / NIEHS).

A short description of test [1]: CCTE_Mundy_HCI_iCellGluta_NOG_NeuronCount: CCTE's Neurite Outgrowth Assay in iCellGluta cells for Neuron Count, Mundy Lab (AID 2284340).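 Further: cells fixed about 48 h after compound addition.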 In a few lines: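 Neuron count read by automated high-content imaging of Hoechst 33342 and betaIII-tubulin/Alexa Fluor-488 labelling in human iPSC glutamatergic neurons. Activity fitted relative to DMSO.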
Test [2] in a line: CCTE_Mundy_HCI_iCellGluta_NOG_NeuriteCount: CCTE's Neurite Outgrowth Assay in iCellGluta cells for Neurite Count, Mundy Lab (AID 2284342).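 Further: chemical exposure about 48 hours starting 2 hours after plating.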
The subject of test [3] is SERPINA7 (gene 6906). The experiment in a line: CCTE_GLTED_hTBG: CCTE's human Thyroxine-binding Globulin (TBG) Inhibition Assay, Great Lakes Toxicology and Ecology Division (GLTED) Lab (AID 2284343).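 Further: active chemicals lower fluorescence versus DMSO baseline by displacing probe.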 In a few lines:
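Cell-free binding assay in which human TBG is incubated with test chemical for 2 hours and displacement of the fluorescent probe ANSA is read at 380 nm excitation/475 nm emission. Activity is fitted against DMSO as the negative control.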

Test [4] deals with TTR (gene 7276). The experiment in a line: CCTE_GLTED_hTTR_0.125uM: CCTE's human Transthyretin (hTTR) Inhibition Assay, with 0.125uM TTR, Great Lakes Toxicology and Ecology Division (GLTED) Lab (AID 2284431; active means hit-call score of the fitted dose curve at least 0.9, where 1 is the maximum; inactive means score below 0.9;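 further: hits lower the fluorescence signal relative to DMSO baseline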). The gist of the method:
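Cell-free displacement of ANSA probe from 0.125uM TTR after 2 h incubation with chemical. Fluorescence read at 380 nm excitation/475 nm emission; loss of signal relative to DMSO indicates T4-site displacement.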

Test [5] in a line: CCTE_Deisenroth_H295R-HTRF_384WELL_ESTRADIOL: CCTE's H295R-HTRF Assay Evaluation of Estradiol Concentration, Deisenroth Lab (AID 2284361; active means hit-call score of the fitted dose curve at least 0.9, where 1 is the maximum; inactive means score below 0.9). The following applies: actives raise or lower the signal. The gist of the method:
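H295R cells exposed 48 h to chemicals at 0.001 - 100 uM final (nine points, triplicate); estradiol in conditioned medium measured by HTRF immunoassay, fitted bidirectionally versus DMSO. Viability by CellTiter-Glo on same plates.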

Test [6] can be described thus: CCTE_Deisenroth_H295R-HTRF_384WELL_TESTOSTERONE: CCTE's H295R-HTRF Assay Evaluation of Testosterone Concentration, Deisenroth Lab (AID 2284373; active means hit-call score of the fitted dose curve at least 0.9, where 1 is the maximum; inactive means score below 0.9). The following applies: actives raise or lower the signal. In a few lines:
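Secreted testosterone was quantified by HTRF immunoassay of medium from human adrenocortical H295R cells after 48 h chemical exposure at 0.001–100 uM final. Gain or loss was fitted against DMSO. ATP-based viability was read on matched wells, five experimental replicates.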

A short description of test [7]: CCTE_Deisenroth_H295R-HTRF_384WELL_CTOX: Cytotoxicity Assessment in CCTE's H295R-HTRF Assay, Deisenroth Lab (AID 2284380). In a few lines:
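H295R adrenocortical carcinoma cells plated 24 h, then exposed 48 h to nine-point series 0.001–100 uM final, triplicate, n=5. ATP measured by CellTiter-Glo 2.0 luminescence on same plates after medium collection; loss versus DMSO.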
(TR-FRET usually uses a lanthanide donor and a delayed reading to cut background.)

Test [8] in a line: VALA_MIGHUV1_ScratchOnly_WoundArea: VALA Sciences human Umbilical Vein Endothelial Cell Migration (MIGHUV) Assay, Area of Scratch Wound Inhibited Recovery (AID 2284336). The gist of the method:
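HUVEC monolayers (9000 cells/well) were scratched after 24 h, dosed within 30 min (six concentrations, triplicate, 0.1% DMSO), allowed 24 h recovery, then fixed. Hoechst-stained nuclei in the wound imaged; cytochalasin D as reference.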

Test [9] is described as follows: VALA_TUBHUV_Agonist_TubuleLength: VALA Sciences human Umbilical Vein Endothelial Tubule Formation (TUBHUV) Agonism Assay (AID 2284337). The gist of the method: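 HUVEC co-cultured with fibroblasts (1:3) 3 days in 10 ng/ml VEGF, then 3 days with compound plus VEGF; 0.1 % DMSO neutral control. Fixed, nuclear and CD31 stained; tubule length by fluorescence imaging.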

A short description of test [10]: VALA_TUBIPS_Agonist_CellCount: Viability Assessment in the VALA Sciences human iPS-derived Endothelial Tubule Formation (TUBIPS) Agonism Assay (AID 2284338).

Each structure is given as a SMILES string. Inconclusive results are not listed. Activity calls are given as the source filed them. How the source made its calls, unless noted: active means hit-call score of the fitted dose curve at least 0.9, where 1 is the maximum; inconclusive means response in the unintended direction; inactive means score below 0.9.

Consider `CCCSP(=O)(OCC)SCCC`, for which the compound was called inactive in [1] and in test [2].
`CCOP(=S)(Oc1cnc(C(C)(C)C)nc1)OC(C)C` (stereo not given): the AC50 is 16 µM (active) in test [1], 23.9 µM (active) in [2] and 16.7 µM (active) in test [3].
As to `CC(C)N(C(=O)SCC(Cl)=C(Cl)Cl)C(C)C`, the figures for the AC50 in test [1] and in test [2] were 22.4 µM (active) and 23.2 µM (active), respectively.
In the case of `Cc1cc(C2CC2)nc(Nc2ccccc2)n1`, the AC50 in test [4] was 14.8 µM (active).
For the compound `CC(C1CC1)C(O)(Cn1cncn1)c1ccc(Cl)cc1` (stereo not given), the call in test [5], in [6] and in test [7] was inactive.
In the case of `COc1cccc(C(=O)NN(C(=O)c2cc(C)cc(C)c2)C(C)(C)C)c1C`, the concentration at half-maximal activity (AC50) in [4] is 20.6 µM (active).
`COP(=O)(NC(C)=O)SC` (stereo not given): the compound was classed as inactive in test [1] and in [2].
On to `S=C1NCCN1`, for which the result in test [8], in test [9], in test [10], in test [1] and in test [2] was inactive.
Turning to `C[N+]1(C)CCCCC1`, the compound was classed as inactive in test [1] and in test [2].
On to `CSC1=N[C@@](C)(c2ccccc2)C(=O)N1Nc1ccccc1`, for which the compound was classed as inactive in test [1] and in test [2].
For the compound `CCOP(=S)(OCC)Oc1ccc([N+](=O)[O-])cc1`, the compound was called inactive in test [1] and in test [2]. The concentration at half-maximal activity (AC50) in test [3] is 11.6 µM (active).
Consider `CC1(C(=O)Nc2ccc(O)c(Cl)c2Cl)CCCCC1`, for which the AC50 in test [4] was 7.98 µM (active).
With `CCCSP(=O)(OCC)Oc1ccc(Br)cc1Cl` (stereo not given), the AC50 in [3] was 14.1 µM (active); in test [4], 3.6 µM (active).
As to `CCCCOC(=O)c1ccccc1C(=O)O`, the AC50 in [5] was 54.9 µM (active). Besides, the compound was called inactive in test [6] and in test [7].
For `O=[N+]([O-])c1cc(C(F)(F)F)c(Cl)c([N+](=O)[O-])c1Nc1ncc(C(F)(F)F)cc1Cl`, the call in test [8] and in test [10] was inactive. Further, the AC50 is 3.14 µM (active) in test [1], 0.937 µM (active) in test [2], 0.388 µM (active) in test [3] and 0.0665 µM (active) in [4].
With `CC[C@H](C)[C@H]1O[C@]2(C=C[C@@H]1C)C[C@@H]1C[C@@H](C/C=C(\C)[C@@H](O[C@H]3C[C@H](OC)[C@@H](O[C@H]4C[C@H](OC)[C@@H](NC)[C@H](C)O4)[C@H](C)O3)[C@@H](C)/C=C/C=C3\CO[C@@H]4[C@H](O)C(C)=C[C@@H](C(=O)O1)[C@]34O)O2`, the AC50 in test [1] was 0.896 µM (active); in test [2], 0.824 µM (active).

One may read the AC50 as the midpoint of the concentration-response curve, whichever way the signal moves.
